Results taken from PubChem BioAssay AID1626 (SRMLSC, 2009).
Hit rate of the full screen: of about 220,000 compounds, about 2,000 (0.91%) were called active. Another 2% or so got no clear call; they are omitted. These entries were drawn from the full list. Measured potencies and affinities stand elsewhere. Unmarked numbers belong to inactive results. No stated cut-off is given here; in the data, inconclusive means inhibition above about 80% without an active follow-up result; inactive means below that; test concentration not stated here.

assay: M. tuberculosis H37Rv growth inhibitors, H37Rv strain (AID 1626); conditions: stronger effect = higher value, concentration not given here;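 further: bacteria incubated seven days before Alamar blue readout; 0% = bacteria only wells and 100% = bacteria with antibiotic wells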

| SMILES | inhibition |
| --- | --- |
| COC(=O)c1cc(NS(=O)(=O)c2ccc(C)c3ccccc23)ccc1N1CCOCC1 | -0.65% |
| O=C1CC(N2CCC(O)CC2)C(=O)N1c1ccc(Br)cc1 (stereo not drawn) | -5.77% |
| O=C(CC1(O)C(=O)N(CCc2ccccc2)c2ccccc21)c1ccccn1 (stereo not drawn) | -2.54% |
| CC(=O)c1c(C)[nH]c(C(=O)OCC(=O)N2c3ccccc3NC(=O)C2(C)C)c1C | 1.01% |
| CCS(=O)(=O)Nc1ccc(-c2nnc(SCC(=O)OC)o2)cc1 | 6.98% |
| COC(=O)CSc1nnc(-c2ccc(S(=O)(=O)NCc3cccs3)cc2)o1 | 62.9% |
| COC(=O)COc1ccccc1/C=C1/NC(=O)NC1=O | -6.93% |
| COC(=O)COc1cc(Cl)c(C=O)cc1OC | 4.35% |
| COc1ccc2c(c1)c1c3n2CCN(C)C3=NCC1 | -9.72% |
| OC1CN=C2CCCc3c2n(c2ccc(Cl)cc32)C1 (stereo not drawn) | -8.27% |
| Cc1ccc2c(c1)c1c(n2C)C(=O)CCC1 | -12.1% |
| CCN1CCn2c3c(c4cc(C)ccc42)CCCC31 (stereo not drawn) | 3.23% |
| Cc1ccc(C(=O)Nc2cc(C)c(OCC(=O)N3CCOCC3)c(C)c2)cc1 | 0.81% |
| COc1ccc(C2C(C#N)=C(N)Oc3cc(C)n(Cc4ccco4)c(=O)c32)cc1 (stereo not drawn) | 3.54% |
| CC1(C)Cc2nc3sc4c(SCC(=O)O)ncnc4c3cc2CO1 | -5.61% |
| CCSc1ncnc2c1sc1nc3c(cc12)COC(C)(C)C3 | 12.9% |
| O=C(NCCCn1ccnc1)C(=O)NCC1OCCCN1S(=O)(=O)c1ccc(Cl)cc1 (stereo not drawn) | 1.46% |
| O=C(O)c1ccc(CN2CCCCC2)o1 | -8.71% |
| COc1ccc(C2(CNC(=O)c3ccc(OC)c([N+](=O)[O-])c3)CCCCC2)cc1OC | 8.89% |
| COc1ccc(C2(CNC(=O)c3cccc([N+](=O)[O-])c3)CCCCC2)cc1OC | 17.8% |
| O=C(Nc1nnc(SCC(=O)N2CCCCC2)s1)c1cccs1 | -7.76% |
| Cc1ccc(F)cc1NC(=O)C1CCN(c2cnccn2)CC1 | -7.04% |
| Cc1nn(Cc2ccccc2)c(N)c1-c1ccccc1 | -0.48% |
| O=C(Nc1ccccc1)c1n[nH]c(Cn2cncn2)n1 | -3.09% |

| SMILES | inhibition |
| --- | --- |
| O=C(CSc1nc2ccc(Cl)cc2[nH]1)NC1CCCc2ccccc21 (stereo not drawn) | 17.1% |
| COc1ccc(NC(=O)CSc2nc3ccc(OC)cc3[nH]2)cc1 | 45.7% |
| NS(=O)(=O)c1cccc(NC(=O)CSc2nc3ccc(Cl)cc3[nH]2)c1 | -6.21% |
| COc1ccc2nc(SCC(=O)Nc3ccccc3)[nH]c2c1 | 6.28% |
| O=C(OCC(=O)N1CCCC1=O)C1COc2ccccc2O1 (stereo not drawn) | 2.07% |
| CCN(CC)CCCNC(=O)c1cn(C)c2ccc(S(=O)(=O)N(C)C)cc2c1=O | -9.88% |
| O=C(CCc1nc2ccccc2c(=O)[nH]1)N1CCN(c2ccc(F)cc2)CC1 | -1.16% |
| COc1cc(/C=N/n2c(-c3n[nH]c4c3CCC4)n[nH]c2=S)cc(OC)c1O | -6.81% |
| CC1CCN(S(=O)(=O)c2ccc3[nH]c(=O)cc(C(=O)O)c3c2)CC1 | -1.86% |
| CS(=O)(=O)c1ccc(Sc2nc3ccccc3s2)c([N+](=O)[O-])c1 | 76.8% |
| NS(=O)(=O)c1ccc(Sc2nc3ccccc3s2)c([N+](=O)[O-])c1 | 5.37% |
| CN1CCc2c(C#N)c(N3CCOCC3)nc(NCC3CCCO3)c2C1 (stereo not drawn) | -11.2% |
| C=CCSc1nnc(-c2sc(-c3ccccc3)nc2C)n1C | 6.24% |
| C#CCOCCOCCOCCNc1nc(N2CCN(C(=O)[C@H](CCC(=O)O)n3cc(C(N)CC(C)C)nn3)CC2)nc(N2CCN(C(=O)[C@H](Cc3ccc(O)cc3)n3cc(C(N)CC(C)C)nn3)CC2)n1 (stereo partly drawn) | -8.68% |
| O=C(Nc1ncc(Cc2ccccc2Cl)s1)c1ccc([N+](=O)[O-])cc1 | -9.37% |
| CC(C)C(=O)Nc1ncc(Cc2ccccc2Cl)s1 | -0.08% |
| Cc1ccc(C(=O)Nc2ncc(Cc3ccc(SC(F)F)cc3)s2)cc1 | 6.66% |
| Cc1ccc(C(=O)Nc2ncc(Cc3ccccc3)s2)o1 | -9.94% |
| O=C(Nc1ncc(Cc2cccc(Cl)c2)s1)c1ccc([N+](=O)[O-])cc1 | -4.66% |
| CC(C)C(=O)Nc1ncc(Cc2ccc(Cl)cc2)s1 | 18.6% |
| O=C(Nc1ncc(Cc2ccccc2)s1)C1COc2ccccc2O1 (stereo not drawn) | 13.8% |
| CC(=O)Nc1ncc(Cc2cccc(Cl)c2)s1 | 3.07% |
| COc1cccc(C(=O)Nc2nnc(Cc3ccc(OC)c(OC)c3)s2)c1 | 4.42% |
| COC(=O)C1=C(C)N(Cc2ccco2)C(=O)N[C@H]1c1cccc(C(F)(F)F)c1 | -4.29% |

| SMILES | inhibition |
| --- | --- |
| COC(=O)C(NC(=O)CSc1nc(N)cc(=O)[nH]1)c1ccccc1 (stereo not drawn) | 6.05% |
| Cc1ccc(SCC(=O)N(C)C2CCS(=O)(=O)C2)cc1 (stereo not drawn) | 71.9% |
| O=C(N/N=C/c1ccc(OCCCF)cc1)c1ccc(C(F)(F)F)cc1 | -7.89% |
| O=C(CSc1nnc(CNc2ccc(F)cc2)n1Cc1ccccc1)NCc1ccco1 | -3.56% |
| CCN(CC)C1=N/C(=C\c2ccc(OC)cc2)C(=O)N1c1ccccc1 | 5.04% |
| COc1cc(NC(=O)CSc2nc3ccccc3cc2Cc2ccccc2)cc(OC)c1 | -2.51% |
| CCCCCn1c(SCc2cccc(C)c2)nc2c1c(=O)[nH]c(=O)n2C | 14.6% |
| CC/C(=N\NC(=O)c1cccnc1)c1ccc2c(c1)OCCO2 | 3.21% |
| CC1(C)CC(NC(=O)CCc2nnc(CCCCc3ccccc3)o2)CCO1 (stereo not drawn) | -4.26% |
| Cc1ccc(NC(=S)N(CCN2CCOCC2)Cc2cc3cc4c(cc3[nH]c2=O)OCCO4)cc1 | 2.46% |
| COc1cccc(CNc2cccc3cccnc23)c1O | 6.53% |
| CCN(CC)C(=O)Nc1cnc2ccccc2c1 | 63.2% |
| Cn1c(NCc2c(O)ccc3ccccc23)nc2ccccc21 | 6.55% |
| Oc1ccc2ccccc2c1CNn1cnnc1 | 1.43% |
| COc1cccc(CNc2ncc(Br)cc2Br)c1O | -8.94% |
| NC(=S)Nc1cnc2ccccc2c1 | 0.46% |
| Cc1nc(SCC(=O)Nc2cccc(Cl)c2)n[nH]1 | -3.06% |
| O=C1CCC/C(=N\NC(=O)c2ccc(COc3ccccc3-c3ccccc3)cc2)C1 | 4.62% |
| Cc1cccc(N2CC(C(=O)OCC(=O)c3ccc(OC(=O)c4cccs4)cc3)CC2=O)c1C (stereo not drawn) | 1.47% |
| CN(CCOC(=O)c1ccc2c(c1)OCO2)C(C)(C)C | -1.44% |
| CC1=CC2=NC(=O)/C(=C\c3cccn3CCOc3cc(C)ccc3C)C(=N)N2O1 | 12.3% |
| O=C(CCc1ccccc1)N1N=C(c2ccncc2)CC1(O)C(F)(F)F (stereo not drawn) | -7.97% |
| O=C(NCCN1CCCCC1)Nc1ccc(F)c(Cl)c1 | -6.79% |
| Cc1[nH]n(C)c(=O)c1N=Nc1ccc(S(C)(=O)=O)cc1 | -6.82% |

| SMILES | inhibition |
| --- | --- |
| Cc1ccc(N=Nc2c(C)[nH]n(C(N)=S)c2=O)cc1 | -3.59% |
| COc1ccc(-c2nnc(SCC(=O)NC(C)C)n2CC2CCCO2)cc1OC (stereo not drawn) | -10.3% |
| COc1ccc(C2/C=C\CN(C(=O)Nc3ccccc3)CC(=O)N2Cc2ccc(F)cc2)cc1 (stereo not drawn) | -8.73% |
| COc1ccc(C2/C=C\CN(C(=O)Oc3ccc(C(F)(F)F)cc3)CC(=O)N2Cc2ccc(F)cc2)cc1 (stereo not drawn) | 2.36% |
| COc1ccc(NC(=O)C(=O)NCCCn2ccnc2)cc1 | -13.8% |
| O=C(Nc1csc([N+](=O)[O-])c1)Nc1c(Cl)cccc1Cl | 0.45% |
| O=C(Nc1csc([N+](=O)[O-])c1)Nc1ccccc1Cl | 76.8% |
| O=C(CN(CCc1ccccc1)S(=O)(=O)c1ccc(Br)cc1)N/N=C/c1ccccc1C(=O)O | 1.98% |
| COc1ccc(-n2nc(C(N)=O)c(O)cc2=O)cc1 | -4.24% |
| COc1ccccc1CNC(=O)CN1C(=O)CSc2ccc(S(=O)(=O)N3CCCC3)cc21 | -3.73% |
| CCOC(=O)c1ccc(N2C(=O)c3n[nH]c(C)c3C2c2ccccc2)cc1 (stereo not drawn) | -3.14% |
| CCOC(=O)c1ccc(N2C(=O)c3n[nH]c(C)c3C2c2ccco2)cc1 (stereo not drawn) | 0.01% |
| Cc1[nH]c2ccc(F)cc2c1CCN(Cc1cccnc1)C(=S)Nc1ccccc1 | -0.56% |
| CCCCCCCN1C2=NCCN2c2ccccc21 | -5.76% |
| CCCCC1=CC2=CC(=O)C(C)(OC(=O)CC)C(=O)C2=CN1CCN1CCOCC1 (stereo not drawn) | 2.28% |
| CC1(C)CC(=O)C2=C(C1)OC(N)=C([N+](=O)[O-])C2c1cccs1 (stereo not drawn) | 3.66% |
| Cc1ccc(C2C(C#N)=C(N)OC3=C2C(=O)CC(C)(C)C3)s1 (stereo not drawn) | 2.18% |
| O=C1/C(=C/c2ccccc2Cl)N2CCC1CC2 | 7.2% |
| Cc1ccc2c(c1)C(c1ccncc1)=NNC(c1ccc(F)cc1)=N2 | 5.08% |
| COc1ccc(-c2ccc([C@H]3[C@@H]4C=CCC[C@@]4(C)C(=O)N3Cc3ccccc3)c(F)c2)cc1 | 21.9% |
| COc1ccc(-c2ccc(OC)c([C@H]3[C@@H]4C=CCC[C@@]4(C)C(=O)N3Cc3ccccc3)c2)cc1OC | 10.5% |
